Where “and” joins values, the source holds several entries; their conditions need not be identical. Identical values can stand only once. Records with an inconclusive call do not appear. Where a structure was tested more than once in an assay, its records may differ in their call. Calls of active or inactive are those of the source. Unless noted, calls follow the shape of the dose curve; as a rule, active = well fitted curve in the direction sought with a large enough effect in the repeat runs; inconclusive = weak or mixed curves; inactive = no such curve, though single readings can be large; an effect the other way counts as inactive or inconclusive.

Experiment [1] in a line: A CellTox Green Cytotoxicity Assay to monitor cytotoxicity in HEK293 cells - 32 hour (AID 1224881). Also: nearly all actives have a fitted effect of over 40% in size. Also: potency is read from the fitted curve at half-maximal effect. The gist of the method: (§1)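 Homogeneous no-lysis format: HEK293 cell suspension mixed with CellTox Green reagent, seeded, incubated 5 h at 37 C/5% CO2, then dosed by pintool with compound in DMSO.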
The nature of experiment [2]: A CellTox Green Cytotoxicity Assay to monitor cytotoxicity in HepG2 cells - 0 hour (AID 1224882). Also: nearly all actives have a fitted effect of over 35% in size. The gist of the method: (§2)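 Fluorescent DNA-binding dye, 600 HepG2 cells/well, 5 h preincubation then compound in DMSO; same plates read at 0–40 h, 37 C.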
Experiment [3] can be described thus: A CellTox Green Cytotoxicity Assay to monitor cytotoxicity in HepG2 cells - 32 hour (AID 1224883). Also: nearly all actives have a fitted effect of over 50% in size. Also: potency is read from the fitted curve at half-maximal effect. The gist of the method: as §2
Experiment [4] is described as follows: qHTS RealTime-Glo MT Cell Viability Assay in HepG2 cells - 16 hour (AID 1224885). Also: nearly all actives have a fitted effect of over 50% in size. The gist of the method: (§3)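 Cells + NanoLuc/prosubstrate dispensed (600 cells/well) → 5 h at 37 C/5% CO2 → compounds in DMSO transferred → 40 h incubation at 37 C, luminescence read at 0, 8, 16, 24, 32, 40 h.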
A short description of experiment [5]: A CellTox Green Cytotoxicity Assay to monitor cytotoxicity in HEK293 cells - 16 hour (AID 1224888). Also: nearly all actives have a fitted effect of over 35% in size. The gist of the method:
as §1

A short description of experiment [6]: qHTS RealTime-Glo MT Cell Viability Assay in HepG2 cells - 0 hour (AID 1224889). Also: nearly all actives have a fitted effect of over 50% in size. The gist of the method: as §3
Background: In qHTS, concentration-response curves come from the screen itself.

Experiment [7] in a line: A CellTox Green Cytotoxicity Assay to monitor cytotoxicity in HepG2 cells - 8 hour (AID 1224890). Also: nearly all actives have a fitted effect of over 45% in size. The gist of the method: as §2
A short description of experiment [8]: qHTS assay to identify small molecule antagonists of the estrogen receptor alpha (ER-alpha) signaling pathway using the BG1 cell line in the presence of 0.1 nM 17-beta-estradiol - cell viability counter screen (AID 1259241). Also: nearly all actives have a fitted effect of over 40% in size. The gist of the method:
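VM7Luc4E2 cells (endogenous full-length ER-alpha, 4xERE-luciferase), cultured 5 days in charcoal-stripped serum, exposed to compounds with 0.1 nM 17beta-estradiol (final) for 22 hr at 37C. Viability read in same wells as live-cell protease fluorescence after 30 min.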

Experiment [9] can be described thus: qHTS assay to identify small molecule antagonists of the androgen receptor (AR) signaling pathway using the MDA cell line in the presence of 0.5 nM R1881 - cell viability counter screen (AID 1259242). Also: nearly all actives have a fitted effect of over 45% in size. An outline of the steps:
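Human breast carcinoma MDA-kb2 cells, cultured without CO2, receive compounds alongside 0.5 nM (final) R1881 agonist. After 16 hr at 37C, viability is taken as live-cell protease signal.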

Experiment [10] has as its target Estrogen receptor (Homo sapiens) (UniProt P03372). The experiment can be described thus: qHTS assay to identify small molecule antagonists of the estrogen receptor alpha (ER-alpha) signaling pathway using the BG1 cell line in the presence of 0.1 nM 17-beta-estradiol (AID 1259244). Also: nearly all actives have a fitted effect of over 50% in size. The gist of the method:
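Seeding of stripped-serum-adapted VM7Luc4E2 cells, 24 h attachment, compound transfer, then 0.1 nM final 17beta-estradiol; after 22 h incubation, ONE-Glo reagent and luminescence reading.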

Experiment [11] is described as follows: qHTS assay to identify small molecule HDAC inhibitors (AID 1259364).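 Also: wild-type HCT-116 cells with endogenous class I/II HDAC activity; top concentration of the series differs between compounds; nearly all actives have a fitted effect of over 45% in size.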 The gist of the method:
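After a 2 hr compound incubation (37C, 5% CO2), HCT-116 cells seeded at 1,500/well the day before received HDAC-Glo reagent; signal read as luminescence after 30 min at room temperature.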

Experiment [12] in a line: qHTS assay to identify small molecule HDAC inhibitors - cell viability counter screen (AID 1259365). An outline of the steps: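 Wild-type HCT-116 cells, 1,500/well, cultured overnight, then compound-treated 2 h at 37 C. Viability measured as ATP luminescence with CellTiter-Glo after 30 min at room temperature.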
Experiment [13] is described as follows: qHTS assay to identify small molecule agonists of the sonic hedgehog signaling (Shh) pathway - cell viability counter screen (AID 1259366). Also: nearly all actives have a fitted effect of over 50% in size. The gist of the method:
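NIH/3T3-derived Gli1-Luc reporter cells, 2,000 per well, received compound after 4 h and were treated about 23 h at 37C. Viability measured in the same wells by CellTiter-Fluor fluorescence after 1 h.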

The nature of experiment [14]: qHTS assay to identify small molecule antagonists of the sonic hedgehog signaling (Shh) pathway - cell viability counter screen (AID 1259367). Also: nearly all actives have a fitted effect of over 55% in size. Also: potency is read from the fitted curve at half-maximal effect. The gist of the method: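 Fluorescence read-out (CellTiter-Fluor, 1 hr at 37C) taken after 23 hr compound treatment of 3T3 Gli1-Luc cells stimulated with conditioned medium. Cells were seeded at 2,000 per well and pre-incubated 4 hr.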

Experiment [15] in a line: qHTS assay to identify small molecule agonists of the sonic hedgehog signaling (Shh) pathway (AID 1259368; calls by dose curve;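 also: NIH/3T3-derived 3T3Gli1-Luc cells carrying a stable Gli1-driven firefly luciferase reporter; series mostly up to about 92 µM; nearly all actives have a fitted effect of over 15% in size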). The gist of the method:
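Stable NIH/3T3 Gli1-Luc reporter clone; 24 hr cpd exposure after a 4 hr settling period; luminescence endpoint.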

Experiment [16] is described as follows: qHTS RealTime-Glo MT Cell Viability Assay in HEK293 cells - 24 hour (AID 1224886). Also: nearly all actives have a fitted effect of over 50% in size. Also: potency is read from the fitted curve at half-maximal effect. The gist of the method:
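Tox21 10K qHTS, HEK293, 600 cells/well, RealTime-Glo reagent co-dispensed with cells; 5 h preincubation, compound by pintool, 37 C, luminescence at 0–40 h.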

Experiment [17] in a line: qHTS RealTime-Glo MT Cell Viability Assay in HEK293 cells - 8 hour (AID 1224887). An outline of the steps:
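Measured as luminescence from the same continuously cultured HEK293 wells at successive time points (0, 8, 16, 24, 32, 40 h) after compound addition. Reagent present from seeding; dosing at 5 h; incubation 37 C.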

The nature of experiment [18]: qHTS assay to identify small molecule phospholipidosis (PLD) inducers (AID 1259344; active = well fitted curve in the direction sought with a large enough effect; an effect the other way counts as inactive or inconclusive). An outline of the steps:
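Read-out is LipidTOX Red fluorescence (ex 595/em 615) imaged in HepG2 cells after 24 h compound exposure at 37 C, with Hoechst nuclear counterstain (ex 352/em 461) allowing per-cell normalisation.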

Chain of Estrogen receptor (Homo sapiens) (P03372 whole entry, looked up): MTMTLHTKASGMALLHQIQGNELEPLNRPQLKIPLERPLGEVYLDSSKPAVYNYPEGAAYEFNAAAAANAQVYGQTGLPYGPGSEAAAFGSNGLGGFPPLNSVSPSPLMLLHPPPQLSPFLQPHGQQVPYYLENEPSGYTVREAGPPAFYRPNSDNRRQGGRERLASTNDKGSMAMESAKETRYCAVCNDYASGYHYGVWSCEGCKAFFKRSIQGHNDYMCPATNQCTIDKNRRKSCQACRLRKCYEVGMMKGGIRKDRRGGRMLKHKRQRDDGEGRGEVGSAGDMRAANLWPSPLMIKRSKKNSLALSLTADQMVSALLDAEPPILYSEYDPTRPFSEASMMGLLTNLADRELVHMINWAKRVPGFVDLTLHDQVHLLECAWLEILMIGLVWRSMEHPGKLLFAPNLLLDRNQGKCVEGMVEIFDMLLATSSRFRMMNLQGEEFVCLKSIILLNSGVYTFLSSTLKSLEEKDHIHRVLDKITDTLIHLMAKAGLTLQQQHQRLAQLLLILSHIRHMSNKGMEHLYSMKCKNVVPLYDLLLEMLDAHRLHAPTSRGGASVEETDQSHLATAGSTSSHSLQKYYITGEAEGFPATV

For `COC(=O)C(C)Oc1ccc(Oc2ncc(C(F)(F)F)cc2Cl)cc1` (stereo not drawn), the Potency entry in experiment [1], in experiment [2], in [3], in [4], in [5] and in experiment [6] was “inactive” each time. Moreover, the Potency result in experiment [7], in experiment [8], in experiment [9], in experiment [10], in [11] and in experiment [13] was “inactive” in each case. Besides, the Potency result in [14] and in experiment [15] was “inactive” in each case. Further, in experiment [12], the call was inactive.

As for `Cc1ccc(C(C)(C)C)cc1`, the Potency result in [1], in [2], in experiment [3], in [4], in experiment [16] and in [17] was “inactive” throughout. Further, the Potency entry in [5], in [6], in experiment [7], in experiment [9], in [10] and in experiment [11] was “inactive” in each case. In addition, the Potency entry in experiment [13], in experiment [14] and in experiment [15] was “inactive” in each case. The result in [12] was inactive.

As to `C[C@]12CC[C@@H]3c4ccc(O)cc4CC[C@H]3[C@@H]1CC[C@H]2O`, the Potency entry in [1], in [2], in experiment [4], in [5], in experiment [6] and in experiment [7] was “inactive” each time. Besides, the Potency result in [8], in experiment [9], in [11], in experiment [13], in experiment [14] and in experiment [15] was “inactive” each time. In addition, the Potency in experiment [3] is 11.2 µM (active) and 34.7 µM (active); in experiment [16], 5.59 µM (active) and 13.8 µM (active). For the same compound, the compound was called inactive in experiment [12].

As for `O=C1CCc2ccccc2O1`, the Potency result in experiment [1] was “inactive and 21.9 µM (active)”. The Potency result in experiment [2], in experiment [3], in experiment [4], in experiment [16], in experiment [17] and in experiment [5] was “inactive” each time. Also, the Potency result in experiment [6], in experiment [7], in experiment [9], in experiment [10], in experiment [11] and in [13] was “inactive” in each case. For the same compound, the Potency entry in experiment [15] was “inactive”. Besides, the compound was called inactive in experiment [12].

Regarding `[Na+]`, the Potency entry in experiment [1], in experiment [7], in [9], in experiment [10], in [11] and in experiment [13] was “inactive” in each case. In addition, the Potency entry in [14] and in experiment [15] was “inactive” throughout. For the same compound, the call in experiment [12] was inactive.

`O=C(O)c1cc(=O)[nH]c(=O)[nH]1`: the Potency result in experiment [1], in [2], in [3], in experiment [4], in [17] and in [5] was “inactive” each time. For the same compound, the Potency entry in experiment [6], in [7], in [9], in [10], in experiment [18] and in [11] was “inactive” in each case. Moreover, the Potency result in experiment [13] and in experiment [15] was “inactive” each time. Moreover, the call in experiment [12] was inactive. The Potency result in experiment [14] was “inactive and 16.8 µM (active)”.

With `COCCOCCOCCO`, the Potency entry in [1], in experiment [2], in [3], in experiment [4], in experiment [16] and in experiment [5] was “inactive” throughout. Moreover, the Potency entry in experiment [6], in experiment [7], in experiment [8], in [9], in experiment [11] and in [13] was “inactive” throughout. Besides, the Potency result in [14] and in experiment [15] was “inactive” in each case. In experiment [12], the compound was classed as inactive.

Turning to `NCCS(=O)(=O)O`, the Potency result in experiment [1], in experiment [2], in experiment [3], in [4], in [16] and in [5] was “inactive” throughout. Also, the Potency result in [6], in experiment [7], in experiment [8], in experiment [9], in experiment [10] and in [18] was “inactive” throughout. Moreover, the Potency result in [11], in experiment [13] and in [15] was “inactive” in each case. Further, the result in [12] was inactive. In experiment [14], the Potency was 22.5 µM (active) and inactive.

The record behind these values is PubChem BioAssay (Tox21).
